# Reference: PubChem BioAssay AID651601 (Sanford-Burnham Center for Chemical Genomics, 2012)
# Active and inactive are the calls of the source.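 How the source made its calls: active means CXCR6 mean IC50 below 15 µM, and neither CCR6 nor CXCR5 mean IC50 under five times that; inactive means the rest.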
# Molecular target: C-X-C chemokine receptor type 5 (Homo sapiens) (UniProt P32302)
# Test: chemokine receptor panel antagonism: CCR6, CXCR5, CXCR6, profiling panel, selectivity assay for CXCR6 antagonist project, cell-based, CHO-K1 PathHunter beta-arrestin, luminescence (AID 651601)
# Details: antagonist mode, mean of runs
# Chain of C-X-C chemokine receptor type 5 (Homo sapiens) (P32302 whole entry, looked up): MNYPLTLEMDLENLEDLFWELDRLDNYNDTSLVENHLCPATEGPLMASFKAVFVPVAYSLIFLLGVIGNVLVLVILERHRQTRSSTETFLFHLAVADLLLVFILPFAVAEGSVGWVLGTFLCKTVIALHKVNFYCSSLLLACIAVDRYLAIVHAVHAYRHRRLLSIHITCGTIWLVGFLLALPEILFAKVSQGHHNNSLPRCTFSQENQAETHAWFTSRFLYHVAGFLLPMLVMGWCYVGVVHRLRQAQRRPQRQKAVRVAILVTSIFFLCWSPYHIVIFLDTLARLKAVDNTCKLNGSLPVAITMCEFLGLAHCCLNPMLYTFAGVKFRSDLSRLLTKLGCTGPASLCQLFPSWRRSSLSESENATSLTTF
row,SMILES,outcome
1,COc1cccc(C(=O)NC2CC3CCCC(C2)N3CC(=O)Nc2ccc(N(C)C)cc2)c1 (stereo unspecified),inactive
2,COc1cc(C(=O)NC2CC3CCCC(C2)N3CC(=O)Nc2ccccc2)cc(OC)c1OC (stereo unspecified),inactive
3,COc1cccc(C(=O)NC2CC3CCCC(C2)N3CC(=O)Nc2ccccc2C(F)(F)F)c1 (stereo unspecified),inactive
4,O=C(CN1C2CCCC1CC(NC(=O)c1ccccc1)C2)Nc1ccccc1 (stereo unspecified),inactive
5,CN(C)c1ccc(NC(=O)CN2C3CCCC2CC(NC(=O)c2ccccc2)C3)cc1 (stereo unspecified),inactive
6,O=C(CN1C2CCCC1CC(NC(=O)c1ccccc1)C2)Nc1ccccc1C(F)(F)F (stereo unspecified),inactive
